Screening data deposited in PubChem by several laboratories.
Only some compounds are listed: those with a hit (about 4.5% of all), similar ones and a draw of the others.
Gli-Sufu block = Gli-Sufu pathway antagonism; Sufu-KO-LIGHT fibroblasts, Gli luciferase reporter luminescence; inhibition, % at 5 µM; 340,000 tested, 0.74% active; AID 588413;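 active = inhibition above about 55%, limit read from the data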;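 also: 0% = DMSO-treated cells and 100% = wells with medium but no cells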
697 NFkB inh = inhibitors of the PMA/ionomycin-induced NF-kB reporter in 697 B cells | 330,000 tested, 0.33% active | inhibition, % at 4 µM | AID 435022 | 697 B-cell NF-kB luciferase reporter, 16 h; in the data active = inhibition above about 35%
Mdm2-MdmX inh = human Mdm2/MdmX binding inhibition. O15151+Q00987. SaOS-2 split-luciferase Mdm2/MdmX complementation, luminescence. inhibition, % at 8 µM. 330,000 tested, 3% active;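 active = inhibition of at least 50% at 8 µM in the primary screen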
Target sequence (O15151 whole entry, looked up): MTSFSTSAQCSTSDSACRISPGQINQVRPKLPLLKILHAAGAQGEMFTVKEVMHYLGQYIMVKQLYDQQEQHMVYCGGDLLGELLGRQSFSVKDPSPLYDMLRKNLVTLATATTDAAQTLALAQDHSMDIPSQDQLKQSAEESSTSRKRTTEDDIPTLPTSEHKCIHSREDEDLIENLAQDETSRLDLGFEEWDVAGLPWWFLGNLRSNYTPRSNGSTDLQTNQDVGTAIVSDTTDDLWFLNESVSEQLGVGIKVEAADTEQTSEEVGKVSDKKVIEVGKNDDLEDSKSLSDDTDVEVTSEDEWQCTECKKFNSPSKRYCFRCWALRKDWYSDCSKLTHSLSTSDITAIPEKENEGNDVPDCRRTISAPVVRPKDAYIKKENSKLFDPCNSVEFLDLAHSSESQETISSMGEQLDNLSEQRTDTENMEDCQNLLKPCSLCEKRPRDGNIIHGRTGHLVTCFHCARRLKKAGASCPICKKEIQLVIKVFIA
Target sequence (Q00987 whole entry, looked up): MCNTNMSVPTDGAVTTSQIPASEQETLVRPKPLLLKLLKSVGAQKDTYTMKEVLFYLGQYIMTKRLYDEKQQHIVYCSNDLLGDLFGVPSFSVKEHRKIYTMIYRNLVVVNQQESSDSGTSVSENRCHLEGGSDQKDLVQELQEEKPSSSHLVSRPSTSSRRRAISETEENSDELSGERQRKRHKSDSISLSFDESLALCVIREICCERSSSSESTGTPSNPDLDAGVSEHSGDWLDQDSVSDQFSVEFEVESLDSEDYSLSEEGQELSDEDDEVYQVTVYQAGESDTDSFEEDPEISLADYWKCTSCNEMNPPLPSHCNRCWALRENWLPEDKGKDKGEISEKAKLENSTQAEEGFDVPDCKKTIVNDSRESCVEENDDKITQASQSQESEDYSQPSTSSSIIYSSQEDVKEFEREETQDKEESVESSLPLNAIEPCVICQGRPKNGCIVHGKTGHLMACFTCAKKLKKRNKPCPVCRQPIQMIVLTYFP
CSC inhib = cancer stem cell inhibition. cancer stem cell-like cells viability, luminescence. inhibition, % at 7.5 µM. 300,000 tested, 1.1% active. AID 2717; in the data active = inhibition above about 75%; tested in HMLE shEcad cells
Jurkat NFkB inh = inhibitors of the PMA/ionomycin-induced NF-kB reporter in Jurkat cells | PMA/ionomycin-induced NF-kB luciferase reporter, luminescence | inhibition, % at 4 µM | 330,000 tested, 0.53% active | AID 435003; in the data active = inhibition above about 50%
aSyn 5UTR inh = MLPCN primary screen, SNCA 5' untranslated region | alpha-synuclein 5'UTR reporter, inhibitor activity | inhibition, % (tested at 7.5 µM) | 300,000 tested, 0.82% active | AID 1813; in the data active = inhibition above about 60%;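 also: H4 neuroglioblastoma cells stably carrying SNCA 5'UTR luciferase fusion; 0% = DMSO wells and 100% = positive control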
Mdm2-MdmX conf = confirmation of human Mdm2/MdmX interaction inhibitors; shares compounds with Mdm2-MdmX inh; Mdm2-MdmX binding, luminescent assay; inhibition, % at 8 µM; 10,000 tested, 55% active; AID 489028; in the data active = inhibition above about 40%
Full FLuc ctr = inhibits full-length luciferase, flagging false Mdm2/MdmX hits. shares compounds with Mdm2-MdmX inh. SaOS-2 full-length luciferase counterscreen, luminescence. inhibition, % at 8 µM. 6,200 tested, 77% active. AID 504607;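 active = mean inhibition at 8 µM reaching about 37%, which flags the compound as non-specific, limit read from the data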;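 also: p53-null SaOS-2 cells with luciferase driven by a doxycycline-inducible promoter; compound on cells about two nights before reading with doxycycline added after day one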
Active calls of the source: *; nt = not tested or not shown.

SMILES | Gli-Sufu block | 697 NFkB inh | Mdm2-MdmX inh | CSC inhib | Jurkat NFkB inh | aSyn 5UTR inh | Mdm2-MdmX conf | Full FLuc ctr
CCCCCc1cc(=O)oc2c(C(CCN(CC)CC)c3cc(OC)c(OC)c(OC)c3)c(OC)cc(OC)c12 (stereo not drawn) | 2 | 7 | 100* | 107* | 25 | 17 | 39 | 32
Cc1ccccc1C(=O)Oc1ccccc1N1C(=O)C2CC=CCC2C1=O (stereo not drawn) | 9 | -2 | -6 | 8 | -2 | -14 | nt | nt
O=C(NC(=S)N(CCO)Cc1ccccc1)c1ccc(S(=O)(=O)N2CCCC2)cc1 | 0 | -2 | 0 | -1 | -2 | -7 | nt | nt
O=[N+]([O-])c1ccc(NC(=S)NCCc2ccc(F)cc2)cc1 | 11 | -16 | 86* | 2 | 1 | -61 | 63* | 86*
CCn1c(C)[n+](Cc2ccccc2)c2ccc(C(=O)OC)cc21 | 6 | 18 | 17 | -1 | 7 | 2 | nt | nt
CC(=O)Nc1ccc(N=Cc2c(O)c(C(=O)Nc3ccccc3)cc3ccccc23)cc1 | -9 | -62 | 78* | 98* | -1 | -29 | 37 | 104*
COc1ccc(NC(=O)c2cc(-c3ccccn3)nc3c(C)cc(C)cc23)c(C)c1 | 9 | -20 | 77* | 1 | 4 | 37 | 47* | 104*
CCCOc1ccccc1N/C(=N/c1nc(C)cc(C)n1)NC(=O)Nc1ccc(Cl)cc1 | -6 | 10 | 34 | 3 | 10 | 44 | nt | nt
Cc1ccc(-n2nc(C)c(NC(=O)CCl)c2C)cc1 | 0 | 26 | 85* | 6 | 26 | -146 | 43* | 71*
CN=c1scc(C)n1/N=C/c1cc(Br)c(O)c(Br)c1 | 0 | 1 | -32 | -1 | -8 | -14 | nt | nt
Cc1cccc(NC(=S)Nc2ccccn2)c1 | -16 | -59 | -49 | 0 | -41 | -71 | nt | nt
CCOc1ccc(N(CC(=O)Nc2ccc(C)cc2)S(=O)(=O)c2c(C)noc2C)cc1 | 8 | 12 | 34 | 7 | 15 | 0 | nt | nt
Fc1ccc(Nc2nnc(C(F)(F)F)s2)cc1Cl | 28 | -3 | 73* | 48 | 13 | 22 | 68* | 57*
CCSc1nnc(NC(=O)c2nc(S(=O)(=O)Cc3ccc(F)cc3)ncc2Cl)s1 | 17 | -64 | 69* | 103* | -2 | 10 | 26 | nt
COc1cc2c(cc1OC)C(c1cc(Br)ccc1F)N(C(=O)CCl)CC2 (stereo not drawn) | 7 | -33 | 100* | 42 | 42 | -50 | 73* | 55*
O=C(NNc1nc(-c2ccc(F)cc2)cs1)c1ccccc1 | 5 | -13 | 62* | 16 | -19 | 90* | 49* | 50*
CC1(C)CC(=O)C=C(NC2=CC3OC(c4ccccc4)OCC3OC2=O)C1 (stereo not drawn) | 15 | 1 | 70* | 14 | 32 | -11 | 34 | 54*
COc1ccc2c(c1)CC/C2=N\OC(=O)c1cccc(C)c1 | -37 | -59 | 97* | 6 | -104 | -230 | 55* | 13
S=C(NCCNCc1ccccc1)NC1CCCCC1 | nt | -3 | 51* | 47 | -2 | 16 | 11 | nt
CCCC[C@@H](CNC)NC[C@H](NCCCCC1CCCCC1)C(C)C | 7 | -6 | 98* | -25 | 6 | -13 | 43* | 65*
Cc1cc(SCC(=O)N/N=C/c2ccc(O)cc2O)c(C)cc1Br | 9 | -29 | 61* | 96* | 5 | 78* | 66* | 67*
O=C(CNC(=O)C1COc2ccccc2O1)N/N=C/c1ccc(O)cc1O (stereo not drawn) | 4 | -6 | 51* | 78* | 16 | 10 | 38 | 71*
O=[N+]([O-])c1ccccc1N=Nc1ccc(O)cc1 | -15 | -70 | -17 | -10 | -36 | -36 | nt | nt
OCCCn1c(C2CCCN2c2nc(-c3ccc(Cl)cc3)cs2)nc2cc(Cl)c(N3CCCCC3)cc21 (stereo not drawn) | 8 | 13 | 73* | 13 | 8 | 35 | 19 | nt
